# According to PubChem BioAssay (NCI):
# Several values for one entry are separate records, joined by “and”; a condition that tells them apart may be missing. Identical values can stand only once. The panel holds about 83,000 compounds, 20% with a hit somewhere; the sample as a whole holds those more often.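 Cells were grown in 96-well plates and exposed to the test compound at a single concentration for 48 hours; results are reported as percent growth, with values below 10 considered active.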 Activity calls are given as the source filed them.
# Tests used:
# Assay in all cases: NCI-60 one-dose screen, 48 h (100 = growth as untreated, 0 = no growth, -100 = all killed)
# Details in all cases: 10 µM unless noted
# SK-MEL-2 melanoma = system: SK-MEL-2 melanoma
# SN12C renal = system: SN12C renal
# UO-31 renal = system: UO-31 renal
# TK-10 renal = system: TK-10 renal
# ACHN renal = system: ACHN renal
# CAKI-1 renal = system: CAKI-1 renal
# A498 renal = system: A498 renal
# CCRF-CEM leukemia = system: CCRF-CEM leukemia
# MOLT-4 leukemia = system: MOLT-4 leukemia
# SR leukemia = system: SR leukemia
# RPMI-8226 leukemia = system: RPMI-8226 leukemia
# OVCAR-8 ovarian = system: OVCAR-8 ovarian
# OVCAR-5 ovarian = system: OVCAR-5 ovarian
# OVCAR-4 ovarian = system: OVCAR-4 ovarian
# SK-OV-3 ovarian = system: SK-OV-3 ovarian
# IGROV1 ovarian = system: IGROV1 ovarian
# OVCAR-3 ovarian = system: OVCAR-3 ovarian
# HS 578T breast = system: HS 578T breast
# NCI/ADR-RES ovarian = system: NCI/ADR-RES ovarian
# EKVX NSCLC = system: EKVX NSCLC
SMILES,growth (SK-MEL-2 melanoma),growth (SN12C renal),growth (UO-31 renal),growth (TK-10 renal),growth (ACHN renal),growth (CAKI-1 renal),growth (A498 renal),growth (CCRF-CEM leukemia),growth (MOLT-4 leukemia),growth (SR leukemia),growth (RPMI-8226 leukemia),growth (OVCAR-8 ovarian),growth (OVCAR-5 ovarian),growth (OVCAR-4 ovarian),growth (SK-OV-3 ovarian),growth (IGROV1 ovarian),growth (OVCAR-3 ovarian),growth (HS 578T breast),growth (NCI/ADR-RES ovarian),growth (EKVX NSCLC)
COc1ccc(CCN(C)CCCC(C#N)(c2ccc(OC)c(OC)c2)C(C)C)cc1OC (stereo not drawn),93.5% (inactive) and 109% (inactive),92.7% (inactive) and 107% (inactive) and 109% (inactive),63.4% (inactive) and 86.6% (inactive) and 81.2% (inactive),97.1% (inactive) and 127% (inactive) and 95.8% (inactive),93.2% (inactive) and 95.8% (inactive),73% (inactive) and 79.3% (inactive) and 94.5% (inactive),56.5% (inactive) and 96.5% (inactive) and 75.5% (inactive),95% (inactive) and 86.2% (inactive) and 97.9% (inactive),72.9% (inactive) and 83.8% (inactive) and 95.8% (inactive),80.8% (inactive) and 94.1% (inactive) and 90.1% (inactive),83.9% (inactive) and 83.6% (inactive) and 94.5% (inactive),97.5% (inactive) and 93.2% (inactive),93.1% (inactive) and 81% (inactive) and 92.6% (inactive),85.1% (inactive) and 104% (inactive),101% (inactive) and 98.3% (inactive) and 97.9% (inactive),98.7% (inactive) and 94.4% (inactive),103% (inactive) and 101% (inactive) and 96% (inactive),99.8% (inactive) and 88.1% (inactive) and 93.6% (inactive),86.6% (inactive) and 92% (inactive) and 86.1% (inactive),–
O=[N+]([O-])c1ccc(/C=N\NC(=S)Nc2ccc(F)cc2)cc1,91.1% (inactive) and 110% (inactive),105% (inactive) and 92% (inactive),96.9% (inactive) and 102% (inactive),109% (inactive) and 107% (inactive),86.2% (inactive) and 93.4% (inactive),97.1% (inactive) and 106% (inactive),119% (inactive),99.4% (inactive) and -3.91% (active),86.9% (inactive) and 98.6% (inactive),99.7% (inactive),100% (inactive) and 85.2% (inactive),94.1% (inactive) and 95.3% (inactive),115% (inactive) and 94.7% (inactive),92.6% (inactive),98.5% (inactive) and 91.7% (inactive),96.8% (inactive) and 99.1% (inactive),129% (inactive) and 109% (inactive),93.4% (inactive),100% (inactive) and 89.8% (inactive),–
CC(=O)Nc1ccc(O)cc1,95.7% (inactive) and 81.9% (inactive) and 108% (inactive),90.2% (inactive) and 102% (inactive) and 108% (inactive),84.3% (inactive) and 98% (inactive) and 90% (inactive),87.4% (inactive) and 69.9% (inactive) and 101% (inactive),100% (inactive) and 104% (inactive),98% (inactive) and 94.4% (inactive) and 101% (inactive),100% (inactive) and 102% (inactive) and 94.1% (inactive),88.7% (inactive) and 108% (inactive),102% (inactive) and 100% (inactive),117% (inactive) and 98.7% (inactive),105% (inactive),92.1% (inactive) and 103% (inactive) and 109% (inactive),–,105% (inactive) and 131% (inactive),114% (inactive) and 115% (inactive) and 91.5% (inactive),107% (inactive) and 114% (inactive),103% (inactive) and 102% (inactive) and 107% (inactive),113% (inactive) and 109% (inactive),101% (inactive) and 93.7% (inactive) and 104% (inactive),–
CN(C)c1ccc(/C=C(\C#N)c2ccccc2)cc1,-36% (active) and 11.7% (inactive) and 22.8% (inactive),66.5% (inactive) and 62.2% (inactive) and 39.1% (inactive),29.1% (inactive) and 53.1% (inactive) and 42.5% (inactive),57.8% (inactive) and 43.1% (inactive) and 54.9% (inactive),50.3% (inactive) and 65.3% (inactive) and 52.2% (inactive),–,63.6% (inactive) and 29.8% (inactive) and 0.464% (active),-17.2% (active) and 23.6% (inactive) and 6.64% (active),–,-18.5% (active) and 14.1% (inactive) and 8.15% (active),-23% (active) and 37.2% (inactive) and 10.1% (inactive),26.9% (inactive) and 43.7% (inactive) and 38% (inactive),41.5% (inactive) and 62.4% (inactive) and 55.4% (inactive),48.4% (inactive) and 61.8% (inactive) and 78.6% (inactive),30.9% (inactive) and 32.4% (inactive) and 29.9% (inactive),–,-57.9% (active) and 11.6% (inactive) and -12.2% (active),28.3% (inactive) and 56.2% (inactive) and 28.9% (inactive),-41.2% (active) and 13.3% (inactive) and 20.9% (inactive),53.9% (inactive) and 45.7% (inactive) and 56.9% (inactive)
COc1cc(NS(C)(=O)=O)ccc1Nc1c2ccccc2nc2c(C)cccc12,20.4% (inactive) and 44.2% (inactive),-8.74% (active) and 6.11% (active),-22.1% (active) and -17.6% (active),-39.5% (active) and -35.3% (active),-60.1% (active) and -56.2% (active),-35.7% (active) and -10.5% (active),-44% (active) and -27.8% (active),-11% (active),-12.1% (active) and -13.6% (active),4.23% (active) and -21.5% (active),-36.4% (active) and -21.4% (active),0.169% (active) and 1.18% (active),4.75% (active) and 8.59% (active),42.9% (inactive) and 62.8% (inactive),5.9% (active) and 11.9% (inactive),2.93% (active) and 14.4% (inactive),-57% (active) and 24.6% (inactive),32.7% (inactive) and 43% (inactive),27.7% (inactive) and 40.4% (inactive),–
N=C1N=C(N)CS1,116% (inactive),99.9% (inactive),93.2% (inactive),131% (inactive),116% (inactive),96.5% (inactive),90.7% (inactive),104% (inactive),99.1% (inactive),99.2% (inactive),107% (inactive),99.9% (inactive),–,99.8% (inactive),109% (inactive),105% (inactive),106% (inactive),109% (inactive),113% (inactive),–
NC(=S)NN=C1CCC(C2CCCCC2)CC1 (stereo not drawn),96% (inactive) and 90.2% (inactive),82.3% (inactive) and 82.5% (inactive),69.3% (inactive) and 45.9% (inactive),113% (inactive) and 104% (inactive),100% (inactive) and 98.8% (inactive),81.9% (inactive) and 96.2% (inactive),88.2% (inactive),81.1% (inactive) and 92% (inactive),81.4% (inactive) and 73.3% (inactive),125% (inactive),67.1% (inactive) and 74.9% (inactive),100% (inactive) and 98.8% (inactive),110% (inactive) and 93.3% (inactive),33.8% (inactive),100% (inactive) and 101% (inactive),98.2% (inactive) and 89.4% (inactive),83.9% (inactive) and 85.7% (inactive),79.3% (inactive) and 109% (inactive),–,–
Cc1ccc(-c2noc(C)n2)cc1,120% (inactive),102% (inactive),84% (inactive),107% (inactive),105% (inactive),94.5% (inactive),80.8% (inactive),103% (inactive),90.5% (inactive),90.7% (inactive),105% (inactive),101% (inactive),98.9% (inactive),118% (inactive),112% (inactive),–,122% (inactive),107% (inactive),108% (inactive),–
NC(=O)c1ccccc1OCC(O)CO (stereo not drawn),103% (inactive),101% (inactive),99.7% (inactive),110% (inactive),103% (inactive),97.5% (inactive),94.6% (inactive),93.6% (inactive),108% (inactive),94.9% (inactive),99% (inactive),104% (inactive),–,103% (inactive),109% (inactive),–,106% (inactive),117% (inactive),119% (inactive),–
